Measurements: PMC5540273 (PLoS ONE, 2017)

Legend:
Settings in all cases: concentration: 1 μM, replicates: in singlicate; n = 1
ROCK1 = system: ROCK1
ROCK2 = system: ROCK2
ROS1 = system: ROS1
[1] = system: RPS6KA4(Kin.Dom.1-N-terminal)
[2] = system: RPS6KA4(Kin.Dom.2-C-terminal)
[3] = system: RPS6KA5(Kin.Dom.1-N-terminal)
[4] = system: RPS6KA5(Kin.Dom.2-C-terminal)
[5] = system: T1, RSK1(Kin.Dom.1-N-terminal)
T1 construct: gene RPS6KA1

[6] = system: T2, RSK1(Kin.Dom.2-C-terminal)
T2 construct: gene RPS6KA1

[7] = system: T3, RSK2(Kin.Dom.1-N-terminal)
T3 construct: gene RPS6KA3

[8] = system: T4, RSK2(Kin.Dom.2-C-terminal)
T4 construct: gene RPS6KA3

[9] = system: T5, RSK3(Kin.Dom.1-N-terminal)
T5 construct: gene RPS6KA2

[10] = system: T6, RSK3(Kin.Dom.2-C-terminal)
T6 construct: gene RPS6KA2

[11] = system: T7, RSK4(Kin.Dom.1-N-terminal)
T7 construct: gene RPS6KA6

[12] = system: T8, RSK4(Kin.Dom.2-C-terminal)
T8 construct: gene RPS6KA6

S6K1 = system: S6K1
SBK1 = system: SBK1
SGK2 = system: SGK2
SGK3 = system: SGK3
SGK = system: SGK
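Note: KINOMEscan kinase panel screen.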

Structure (SMILES)	%Inh (ROCK1) [%]	%Inh (ROCK2) [%]	%Inh (ROS1) [%]	%Inh [1] [%]	%Inh [2] [%]	%Inh [3] [%]	%Inh [4] [%]	%Inh [5] [%]	%Inh [6] [%]	%Inh [7] [%]	%Inh [8] [%]	%Inh [9] [%]	%Inh [10] [%]	%Inh [11] [%]	%Inh [12] [%]	%Inh (S6K1) [%]	%Inh (SBK1) [%]	%Inh (SGK2) [%]	%Inh (SGK3) [%]	%Inh (SGK) [%]
Cc1cc(-c2ccc3c(c2)CC[C@@H](N[C@@H](C)c2ccccc2)C3)cnc1N.Cl [GW412617]	7	5	15	16	0	6	0	0	8	4	47	15	0	23	0	4	17	0	0	2
Cc1cccc(-c2nc(Nc3ccncc3)c3ccccc3n2)n1 [GW855857]	0	0	0	20	0	0	4	0	8	0	50	0	0	0	9	0	0	0	0	0
CCn1c(-c2cccnc2O)nc2cnccc21 [SB-736715]	11	0	0	0	0	0	0	0	0	4	1	0	13	0	15	5	0	0	0	0
Cc1cccc(-c2nc(-c3ccc(S(C)(=O)=O)cc3)sc2-c2ccnc(NCCc3ccccc3)c2)c1	0	0	0	5	2	18	0	0	8	0	0	5	0	0	0	0	0	2	0	0
Cc1cc(NCC(c2ccccc2)c2ccccc2)nc(NCc2ccc(C(F)(F)F)cc2)n1 [GW497681]	0	23	0	0	0	0	1	0	6	0	4	0	1	0	28	0	0	0	6	0
O=C(Nc1n[nH]c2nc(-c3nccs3)c(Br)cc12)C1CCCC1 [SB-742609]	10	0	0	7	0	0	0	14	0	11	0	0	0	0	1	19	12	0	0	7
CC(C)(C)c1ccc(C(=O)Nc2cn3cc(-c4cccnc4)ccc3n2)cc1	0	7	0	15	0	0	6	19	42	17	0	13	36	4	47	11	23	0	13	0
Cc1cccc(-c2nc(Nc3ccc4[nH]ncc4c3)c3ccccc3n2)n1 [GW857175]	29	52	17	0	33	0	5	15	50	18	23	14	1	35	15	26	5	6	9	25
Cn1ccc2ncnc(Oc3ccc(NC(=O)Nc4ccccc4)cc3)c21	0	24	15	21	0	0	2	0	0	0	0	12	0	0	0	0	0	7	28	1
Cc1c(O)cccc1Nc1ccnc2ccc(C(F)(F)F)cc12.Cl [GW466413]	10	20	3	17	0	32	0	0	2	0	16	0	0	4	0	0	0	0	2	0
